TEAD-YAP inh = TEAD-YAP interaction inhibition | HEK-TIYL cells, TEAD-Gal4/YAP UAS-luciferase luminescence | inhibition, % at 9.12 µM | 640,000 tested, 1.4% active; in the data active = inhibition above about 32%;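 note: 0% = median of test compound wells and 100% = reference inhibitor wells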
MITF primary = inhibitors of human MITF; O75030; AlphaScreen MITF homodimerization, bead proximity signal; inhibition, % at 2.6 µM; 650,000 tested, 0.91% active; in the data active = inhibition above about 50%;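 note: 0% = vehicle wells with protein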
Target sequence (O75030 whole entry, looked up): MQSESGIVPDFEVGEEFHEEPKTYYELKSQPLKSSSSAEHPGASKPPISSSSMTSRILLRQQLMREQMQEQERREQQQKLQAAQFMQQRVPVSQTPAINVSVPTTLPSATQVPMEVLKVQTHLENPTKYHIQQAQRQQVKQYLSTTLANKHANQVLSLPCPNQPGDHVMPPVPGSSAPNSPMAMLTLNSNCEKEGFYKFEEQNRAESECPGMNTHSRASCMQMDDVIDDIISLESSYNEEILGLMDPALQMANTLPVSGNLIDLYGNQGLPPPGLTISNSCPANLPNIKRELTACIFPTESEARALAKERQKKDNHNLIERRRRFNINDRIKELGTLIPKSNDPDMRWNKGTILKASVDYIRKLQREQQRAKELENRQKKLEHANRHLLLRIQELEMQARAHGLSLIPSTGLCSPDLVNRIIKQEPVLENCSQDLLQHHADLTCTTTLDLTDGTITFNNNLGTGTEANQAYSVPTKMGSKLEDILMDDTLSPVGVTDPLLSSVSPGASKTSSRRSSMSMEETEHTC
FBW7 activator = activators of human E3 ligase FBW7 | 650,000 tested, 0.13% active | Q969H0 | AlphaScreen FBW7–phospho-cyclin E peptide binding, activator screen | normalized activity (activation), % at 26.1 µM | AID 1259310; in the data active = normalized activity above about 1.9%;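 note: purified mutant Fbw7 with reduced substrate affinity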
GPR151 activ = activators of human GPR151. PathHunter beta-arrestin GPR151 cells, luminescence. 650,000 tested, 1% active. AID 1508602. Q8TDV0. activation, % at 11.2 µM; in the data active = activation above about 4.9%;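 note: 0% = median of compound wells and 100% = cells with positive control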
An asterisk follows results filed as active. Only some compounds are listed: those with a hit (about 3.4% of all), similar ones and a draw of the others.

SMILES	TEAD-YAP inh	MITF primary	FBW7 activator	GPR151 activ
Nc1cccc(Oc2ccc3c(c2)C(=O)N(c2cccc(N)c2)C3=O)c1	-2	-1	0	3
COc1ccc(-c2noc(CNC(=O)c3ccccc3C)n2)cc1	9	6	0	2
Nc1nc(CC23CC4CC(CC(C4)C2)C3)cs1	7	-5	0	1
COc1ccc(C2=NN(C(=O)c3ccco3)C(O)(C(F)(F)F)C2)cc1 (configuration not stated)	41*	1	0	0
COc1cccc(NC(=O)c2ccc(NCc3ccccc3OC)c([N+](=O)[O-])c2)c1	49*	2	0	1
CN(C)CCNC(=O)c1cccc(-c2cnn3c(NCc4cccs4)ccnc23)c1	93*	-1	0	0
O=C1CCCN1CCn1cnc2c(Nc3ccc(Oc4ccccc4)cc3)nc(N3CCc4ccccc4C3)nc21	11	-6	0	2
Cc1cc(C)c(C#N)c(S(=O)Cc2ccccc2)n1 (configuration not stated)	11	-11	0	0
c1ccc(CN2CCC(N3CCN(Cc4ccccn4)CC3)CC2)cc1	4	40	1	-2
CCC(C)C(=O)Nc1ccc(-c2nc3ccccc3o2)cc1 (configuration not stated)	38*	-7	0	-3
CCOC(=O)c1[nH]c(C)c(C(=O)Nc2ccc(OC)cc2OC)c1C	44*	6	0	1
O=C(Nc1ccc(C2CC2(Cl)Cl)cc1)c1cccs1 (configuration not stated)	-33	7	0	-1
COCCN(CC(=O)NCCc1ccccc1)C(=O)CCC(=O)Nc1cc(C)ccn1	33*	1	0	4
COc1ccccc1/C=N\N=C(/N)c1ccccn1	56*	19	-1	-4
C=CCc1cccc(/C=N\NC(=O)c2nc3nc(C)cc(C)n3n2)c1O	10	4	0	0
COc1cc(N)c(-c2nc3ccccc3[nH]2)cc1OC	46*	16	1	-7
COc1ccc(-c2ccc3c(N)c(C(=O)NCc4ccco4)sc3n2)cc1	33*	-3	0	-1
O=C(COc1ccc(Cl)cc1)NCCSc1ccccn1	-13	0	2.6*	1
CC(C)(C)C(=O)Nc1ccc(NC(=O)c2cccs2)nc1	94*	4	0	-4
CCOCc1cc(CN2CCN(c3ccccc3OC)CC2)c(O)c2ncccc12	10	91*	-1	0
CC(=O)OCC1OC(COc2ccc3c(=O)c(-c4cscn4)coc3c2)C(OC(C)=O)C(OC(C)=O)C1OC(C)=O (configuration not stated)	3	6	0	1
O=C(Nc1noc2ccccc12)c1c(F)cccc1F	57*	-6	0	-12
COCCNc1nccn2c(-c3cccc(O)c3)cnc12	-4	-6	0	0
CSc1ncccc1C(=O)N1CCC(C2(Cc3ccccc3)NC(=O)NC2=O)CC1 (configuration not stated)	-5	0	0	-1
COc1ccc2c(c1)CC(C(=O)Nc1ccc(-c3cn[nH]c3)cc1OCCN)CO2 (configuration not stated)	38*	27	0	0
SMILES	TEAD-YAP inh	MITF primary	FBW7 activator	GPR151 activ
CCN1/C(=C/c2cccc[n+]2C)C=Cc2cc(C)ccc21	81*	7	0	1
CNc1c(C)ccc2c1C(=O)c1ccccc1C2=O	-43	84*	-2	-1
O=C1CSc2ccc(C(=O)N3CCN(c4cccc(C(F)(F)F)c4)CC3)cc2N1	52*	2	0	0
COc1ccc2[nH]c(=O)c(CN(Cc3ccco3)C(=O)Nc3ccccc3OC)cc2c1	-4	8	0	-1
CCOc1ccc(NC(=O)c2ccc(C(C)(C)C)cc2)cc1	-29	-13	0	-1
Cc1n[nH]c(C)c1-c1ccc2cnc(Nc3ccc(-n4cnc(N5CCOCC5)n4)cc3)nc2c1	35*	15	0	0
CCOc1ccc(-n2nc3ccc(NC(=O)c4ccccc4)cc3n2)cc1	-5	4	0	-1
Cc1ccc(N2CCN(Cc3cc(-c4cnccn4)ccc3O)CC2)c(C)c1	5	-1	0	-2
Cn1nc(-c2ccc(OCC(=O)N3CCCCC3)cc2)c2ccccc2c1=O	52*	2	0	0
CC(C)(C)c1ccc(C(=O)Nc2cccc(C(=O)O)c2)cc1	84*	9	0	-7
COc1ccc(C2Nc3ccc(C(=O)c4ccccc4)cc3NC3=C2C(=O)CCC3)cc1 (configuration not stated)	39*	5	0	0
COc1ccc(-n2c(Cn3c(=O)sc4ccccc43)nnc2SC(C)C)cc1	15	4	-1	-1
CCOC(=O)c1cnn(-c2ccccc2Cl)c1CNCc1csc(C)n1	4	-4	0	4
CCn1c(=N)n(CC(O)c2ccc(Cl)c(Cl)c2)c2ccccc21 (configuration not stated)	16	18	0	0
CCn1c(SCCN)nnc1-c1ccco1	-1	31	0	2
Cc1cccc(NC(=O)CCC(=O)O)c1C	6	-9	0	0
COc1cc(Nc2nc(Nc3cnccn3)nc3nc[nH]c23)cc(OC)c1OC	34*	1	4.5*	2
CC(=O)c1cccc(N2C(=O)C3C4C=CC(O4)C3C2=O)c1 (configuration not stated)	7	6	0	1
C=CCc1ccccc1OCC(=O)N/N=C/c1ccc([N+](=O)[O-])cc1	33*	15	0	1
O=C(Nc1ccc2[nH]ncc2c1)[C@H]1CCCN1C(=O)C(O)c1ccc(Cl)cc1 (some centres not stated)	-1	5	0	-1
COc1ccc2cc(CN(CC3CCCO3)C(=O)Nc3ccccc3OC)c(=O)[nH]c2c1 (configuration not stated)	54*	2	0	-1
Cc1cc(C)c(C)c(S(=O)(=O)NCCc2ccsc2)c1C	8	-6	1	1
CCOc1cc(CN2CCN(C(=O)c3cccc(F)c3)CC2)ccc1OC	6	47	0	1
OCCC1CN(Cc2ccn[nH]2)CCN1Cc1ccccc1F (configuration not stated)	5	2	0	-1
COc1cc(OC)cc(C2=NC3(CCCCC3)NC2=O)c1	3	-8	2.1*	1
SMILES	TEAD-YAP inh	MITF primary	FBW7 activator	GPR151 activ
CCOC(=O)c1c(N)sc(C)c1-c1ccc(Br)cc1	2	5	0	0
COc1cc(/C=C2/SC(=S)N(CCCC(=O)O)C2=O)ccc1O	61*	6	0	-7
COc1cccc(C(=O)Nc2cc(C)on2)c1	-20	4	0	-4
O=C(Nc1ccc(F)c(F)c1)c1ccc(F)c(S(=O)(=O)N2CCCc3ccccc32)c1	43*	-14	0	1
COC(=O)c1ccc(N2N=C(C)/C(=C/c3ccc(OCc4ccc(Cl)cc4)c(OC)c3)C2=O)cc1	-70	24	2.0*	3
COc1ccc(C(=O)Oc2cc(C(=S)N3CCCCC3)ccc2OC)cc1	-2	6	-1	3

From PubChem
